We go through 30 sequences from the OligoGym collection.
Also: reference of the scale not given here.

The target of one test is CTNNBL1. Kind of test: pooled miR-30 sensor sort-seq; sequence = guide strand. Particulars: shRNA.
The sequence TTAAACACGGATAACTGCTGAA gave a sensor-assay potency score (higher = more potent) of -0.397. ATCTCTGTCAATAATCTGCAGC displayed a sensor-assay potency score (higher = more potent) of -0.982.

TACAGCATTCAGCTCCACCAGA registered a sensor-assay potency score (higher = more potent) of -0.685. Regarding TTTTTTTGTCATCATCCGCTTC, the sensor-assay potency score (higher = more potent) was -0.298.

In the case of TATCGTGTCCGAGCAAGCCGAG, the sensor-assay potency score (higher = more potent) was -1.14. Still for that read-out and setting: the value for ATCTGTATTATCGTGTCCGAGC was -1.22.

For a further test, the target named is CTSB. The description is as above. The following applies: shRNA.
Regarding TTGTCCAGAAGTTCCAAGCTTC, the sensor-assay potency score (higher = more potent) was -0.113. The sequence TTCCACAGTGATCCTGTCCTCT came in with a sensor-assay potency score (higher = more potent) of -0.145.

The sequence TTGTCCTGTTTGTAGGTCGGGC gave a sensor-assay potency score (higher = more potent) of -0.855.

In the case of TTTTCTTGTCCAGAAGTTCCAA, the sensor-assay potency score (higher = more potent) was -0.152.

TTCTGATTCGATTCCACAGTGA had a sensor-assay potency score (higher = more potent) of -0.73.

Turning to TTGGCAACCAGCCAGTAGGGTG, the sensor-assay potency score (higher = more potent) was -1.27. Same read-out and setting: the value for TTTCTTGTCCAGAAGTTCCAAG was -1.12; that for TTGTAGAGCAGGAAGTCCGAAT was -0.653. On the same count and under the same terms, next, TGACGTGTTGGTACACTCCTGA: 0.569. On the same count and under the same terms, next, TGTTGGTACACTCCTGACTTGT: -1.2; TTTGTTGACATAGTTGACCAGC: -0.0911.

In turn, TCGGTAAACATAACTCTCTGGG came in with a sensor-assay potency score (higher = more potent) of -0.352. Same read-out and setting: next, ATAGTTGACCAGCTCATCCGAC: -0.423.

TTCTATTAAAGAATCATGCTGA: the sensor-assay potency score (higher = more potent) stood at 0.656.

Consider TAACTTGACAGGGTGAAGCTGT, for which the sensor-assay potency score (higher = more potent) is -0.16. On the same count and under the same terms, next, TTCTCGCTATTGGAGACGCTGT: -1.66; TATCCGTAGTGCTTGTCCTGTT: -0.438; TAGTTGACCAGCTCATCCGACA: -0.966.

For TCTCTGATCTCTTTGATGGTGG, the sensor-assay potency score (higher = more potent) is -0.142. Same read-out and setting: next, TTTTTGTAGATCTCGGCCATGA: -0.154; TTGTAGGTCGGGCTGTAGCCAG: -1.22; TAAACATAACTCTCTGGGGTGG: -0.755. TCACAGATCTTGCTACACTTGG displayed a sensor-assay potency score (higher = more potent) of -0.121. Same read-out and setting: next, TTGGTGTGGATGCAGATCCGGT: -1.05.
